Drawing on PubChem BioAssay (Tox21), this text covers Potency for 40 molecules.

Values joined by “and” are separate entries in the source; they are usually repeats but may differ in a detail not shown here. Equal entries are not always repeated. Results filed as inconclusive are left out. A call without a number means that no potency is given here. Some compounds were tested as several samples or in several runs, with calls that do not always agree. Active and inactive are the calls of the source. Calls follow the shape of the dose curve; as a rule, active = well fitted activation curve with a large enough effect in the repeat runs; inconclusive = weak or mixed curves; inactive = flat fitted curve, though single readings scatter.
Potency is read from the fitted curve at half-maximal effect.

This test can be described thus: A CellTox Green Cytotoxicity Assay to monitor cytotoxicity in HepG2 cells - 8 hour (AID 1224890). Also: nearly all actives have a fitted effect of over 45% in size. Particulars: CellTox Green fluorescence; series mostly up to 76.8 µM. From the text: National Center for Advancing Translational Sciences [NCATS]
NIH Chemical Genomics Center [NCGC]
U.S. Environmental Protection Agency [EPA]
National Institutes of Environmental Health Sciences [NIEHS]
National Toxicology Program [NTP]
Cell-based models are critical for drug discovery. Determining the natural cytotoxic effects resulting from test compounds is an essential research activity. A CellTox Green Cytotoxicity Assay to monitor cytotoxicity in real time of continues cell culture during 40 hours of the compound treatment was used to screen Tox21 10K library compounds in HepG2 cells. CellTox Green Cytotoxicity Assay is a nonlytic, homogeneous, biofluorescent method to measure cytotoxicity in cell culture after experimental manipulation. The assay system uses a proprietary asymmetric cyanine dye that is excluded from viable cells but preferentially stains the dead cell's DNA. […] Viable cells produce no appreciable increases in fluorescence. Therefore, the fluorescence signal produced by the binding interaction with dead cell DNA is proportional to cytotoxicity.
The mixture of HepG2 cell suspension and reagents were dispensed at 600cells/6 ul/well in 1536-well tissue culture treated black solid bottom plates using a Multidrop dispenser. After the assay plates were incubated at a 37 C/5% CO2 incubator for 5 hours, 23 nL of compounds dissolved in DMSO, positive and negative controls was transferred to the assay plate by a pintool work station. The plates were incubated at 37 C for 40 hours. The fluorescence intensity were measured at 0h, 8h, 16h, 24h, 32h and 40h time points using ViewLux plate reader during compound treatment.
Consider `CCCNC(C)C(=O)Nc1ccccc1C` (stereo not given), for which the Potency entry is “inactive”.

On to `CCCCN(CCO)CCCC`, for which the Potency result was “inactive”.

For the molecule `Cc1ccc(-c2cc(C(F)(F)F)nn2-c2ccc(S(N)(=O)=O)cc2)cc1`, the Potency was 54.9 µM (active).

`CC(=O)O[C@]1(C(C)=O)CC[C@H]2[C@@H]3C[C@H](C)C4=CC(=O)CC[C@]4(C)[C@H]3CC[C@@]21C`: the Potency entry is “inactive”.

Regarding `CCCCCCCCCCCC[N+](C)(C)C`, the Potency entry was “inactive”.

`CC(C(O)c1ccc(O)cc1)N1CCC(Cc2ccccc2)CC1` (stereo not given): the Potency entry is “inactive”.

For `CC[C@H]1CN2CCc3cc(OC)c(OC)cc3[C@@H]2C[C@@H]1C[C@H]1NCCc2cc(OC)c(OC)cc21`, the Potency entry was “inactive”.

As for `CC(C)(C)c1ccccc1`, the Potency entry is “inactive”.

`O=C1CC2(CCCC2)CC(=O)N1CCCCN1CCN(c2ncccn2)CC1`: the Potency result is “inactive”.

In the case of `CC(C)(c1ccccc1)c1ccc(Nc2ccc(C(C)(C)c3ccccc3)cc2)cc1`, the Potency entry is “inactive”.

On to `CCCCCCCCCCCCc1ccccc1O`, for which the Potency entry is “inactive and 21.9 µM (active)”.

On to `CCC(=O)/C=C/C1C(C)=CCCC1(C)C` (stereo not given), for which the Potency result was “inactive”.

As for `CCC(C)(C)C(=O)O[C@H]1C[C@@H](C)C=C2C=C[C@H](C)[C@H](CC[C@@H]3C[C@@H](O)CC(=O)O3)[C@H]21`, the Potency entry is “inactive”.

Turning to `c1ccc2c(c1)CCCC2C1=NCCN1` (stereo not given), the Potency result is “inactive”.

Consider `CCCCOCCOC(=O)c1ccccc1C(=O)OCCOCCCC`, for which the Potency result was “inactive”.

Turning to `Cc1scc2c1N(C(=O)CN1CCN(C)CC1)c1ccccc1NC2=O`, the Potency result is “inactive”.

Regarding `COC(=O)[C@H]1[C@H]2C[C@@H]3c4[nH]c5cc(OC)ccc5c4CCN3C[C@H]2C[C@@H](OC(=O)c2cc(OC)c(OC)c(OC)c2)[C@@H]1OC`, the Potency result was “inactive”.

As to `CCCC(=O)c1ccccc1`, the Potency result was “inactive”.

Regarding `CCC[C@H](N[C@@H](C)C(=O)N1[C@H](C(=O)O)C[C@@H]2CCCC[C@@H]21)C(=O)OCC`, the Potency entry is “inactive”.

Take `C1COC(NC(C2CC2)C2CC2)=N1`: the Potency result is “inactive”.

Turning to `CC(C)(C)c1cc(C(C)(C)C)c(O)c(C(C)(C)C)c1`, the Potency entry is “inactive”.

With `CC(=O)Nc1ccc(C(=O)CCl)cc1`, the Potency entry is “inactive”.

In the case of `OCC(CO)N[C@H]1C[C@](O)(CO)[C@@H](O)[C@H](O)[C@H]1O`, the Potency entry is “inactive”.

For `CC[C@@H](N)CO`, the Potency result was “inactive”.

With `CC(N)=O`, the Potency entry is “inactive”.

For `CC(=O)CC(C)=O`, the Potency result was “inactive”.

`Cc1cc(Cc2cc(C)cc(C(C)(C)C)c2O)c(O)c(C(C)(C)C)c1`: the Potency is 43.9 µM (active) and 34.7 µM (active).

For `Cc1cc(OCCOCC[N+](C)(C)Cc2ccccc2)ccc1C(C)(C)CC(C)(C)C`, the Potency was 21.7 µM (active) and 21.3 µM (active).

For `CO[Si](OC)(OC)c1ccccc1`, the Potency result is “inactive”.

For the molecule `CC[C@]1(O)C[C@@H]2CN(CCc3c([nH]c4ccccc34)[C@@](C(=O)OC)(c3cc4c(cc3OC)N(C)[C@H]3[C@@](O)(C(=O)OC)[C@H](OC(C)=O)[C@]5(CC)C=CCN6CC[C@]43[C@@H]65)C2)C1`, the Potency entry was “inactive”.

On to `CC(C)(C)NC(=O)[C@@H]1CN(Cc2cccnc2)CCN1C[C@@H](O)C[C@@H](Cc1ccccc1)C(=O)N[C@H]1c2ccccc2C[C@H]1O`, for which the Potency result is “inactive”.

As to `O=C(Oc1ccccc1)c1ccccc1O`, the Potency entry is “inactive”.

As to `Nc1nc2ccccc2[nH]1`, the Potency entry was “inactive”.

Regarding `[Cl][In]([Cl])[Cl]`, the Potency entry was “inactive”.

For `C[N+]1([O-])CCOCC1`, the Potency entry is “inactive”.

In the case of `CCc1cc(C(C)(C)C)c(O)c(C(C)(C)C)c1`, the Potency result is “inactive”.

For the molecule `CCCCC(CC)COC(=O)CC(C(=O)OCC(CC)CCCC)S(=O)(=O)O` (stereo not given), the Potency result is “inactive”.

As for `CCOC(=O)C(C)C(C)=O` (stereo not given), the Potency result was “inactive”.

Take `Cc1ccnc2c1NC(=O)c1cccnc1N2C1CC1`: the Potency entry was “inactive”.

As for `CC(=O)OCCOCCOCCOC(C)=O`, the Potency entry was “inactive”.
